The text below walks through data of ChEMBL document CHEMBL4513216, “Probing the Open Global Health Chemical Diversity Library for Multistage-Active Starting Points for Next-Generation Antimalarials” (ACS Infect Dis, 2020).

Among all 69,000 compounds or so, about 8,600 (12%) showed an effect of 50% or more. The list comes from a sample in which strong results are over-represented; it also holds similar structures and randomly drawn compounds.

The test system of the test is Plasmodium berghei. The test can be described thus: Screen against P. berghei liver stage (PbLuc), transformed with Luciferase, at 10uM. The class given is functional, HepG2. To be noted: tested at 10 uM.
For the compound `CCc1nccn1CC(=O)N1C[C@@H]2CC[C@H]1CN(C(=O)N(C)C)C2`, the INHIBITION is -19.7%.

For the compound `CC(C)C(=O)Nc1cccc(C(=O)Nc2ccccn2)c1`, the INHIBITION is 8.99%. Take `O=C(NCCn1cccc1)C(c1ccccc1)N1CCCC1` (stereo not given): the INHIBITION is listed as 15.4%. Take `O=C(Cc1ccc(F)cc1)N1CCn2cc(Cn3cccn3)nc2C1`: the INHIBITION was 51.2%. The value for `O=C(c1ccc(-n2cccn2)nc1)N1CCC(c2ccn[nH]2)C1` (stereo not given) was 23%. The value for `O=C(NCc1nnc2n1C(C(=O)NC1CC1)CC2)c1ccc(Cl)cc1Cl` (stereo not given) was 44.9%; that for `CSc1ccc(C(=O)N2C[C@@H]3CC[C@H]2CN(Cc2ccccc2)C3)cc1` was 39.1%; that for `O=C(NC1CC1)c1cccc(Oc2ccc3nncn3n2)c1` was -34.4%. Under `CCOc1nc2cnccc2n(CC(=O)Nc2ccccc2OC)c1=O` stands -1.45%; under `COc1cccc(CN2CCc3nc4ccsc4c(=O)n3CC2)c1`, 54.4%; under `O=C(NC1CCN(C2CC2)CC1)c1cn(-c2ccc(Cl)cc2)nn1`, -6.51%. Turning to `O=C(c1[nH]nc(C2CC2)c1Cl)N1CCN(C2CC2)CC1`, the INHIBITION amounted to 8.13%. Regarding `Cc1nc(C)n(C2CCCN(C(=O)c3ncoc3C(C)C)C2)n1` (stereo not given), the INHIBITION is 38.5%. The value for `CC(C)(C)n1nc(C(=O)NCC2(C(N)=O)CCOCC2)cc1C1CC1` was 21.7%; that for `CC(C)(O)CN1CCN(C(=O)c2cccc(CC#N)c2)CC1` was -9.76%. Turning to `O=C1CC[C@H]2[C@H](CCN2c2ccccn2)N1CC1CCOCC1`, the INHIBITION is 12.7%. Under `O=C(Nc1nccs1)NC1CCN(CC2CCCC2)CC1` stands 21.45%; under `Cc1nc(CN(C)C2CCN(CCc3ccc4c(c3)CCO4)C2)no1` (stereo not given), -8.11%; under `CCS(=O)(=O)NC[C@]12COC[C@H]1CN(Cc1cccnc1)C2`, 24.9%. Under `CC(C)NC(=O)[C@H]1C[C@@H]2[C@@H](C1)OCCN2Cc1ccsc1` stands 16.9%; under `CC(C)N(CCS(C)(=O)=O)Cc1csc(-c2ccccc2F)n1`, 33.2%; under `Cc1nc(CCC(=O)NC2CCC2)cc(C2CCCNC2)n1` (stereo not given), 26.8%. The value for `COc1nc2ccn(CCNc3cc(C)ccn3)c(=O)c2cc1C#N` was 58.3%. As to `O=C(NC[C@H]1OC[C@@H](NC2CCNCC2)[C@@H]1O)C1CCCC1`, the INHIBITION turned out to be 24.5%. The value for `CCN1CCC(CNS(=O)(=O)N2CCc3ccccc3C2)C1` (stereo not given) was 45.4%; that for `Cc1nc(C2CCCN(C(=O)c3ccnc(N(C)C)c3)C2)no1` (stereo not given) was -27%. Under `O=c1c2sccc2nc2n1CCN(Cc1cc(F)ccc1F)CC2` stands 3.91%; under `Nc1cc(N2CCCC(COc3ccc(F)cc3)C2)nc(N)n1` (stereo not given), 79.5%.

Take `CN(Cc1ccncc1)C1CCC[C@@H]2CN(c3ncccn3)C[C@H]12` (stereo not given in full): the INHIBITION is on record as -22.7%. The value for `Cc1nc(C)c(CC(=O)N2CCC(c3ccn4nccc4n3)CC2)s1` was 4.13%.

Consider `COC(=O)CNc1ccc(-c2nc(Cc3ccc(OC)cc3)no2)cn1`, for which the INHIBITION is on record as 26.6%. Under `O=C(N1CCC(Oc2ccncc2)CC1)C1(c2ccc(F)cc2)CC1` stands 34.1%; under `Cc1cnc2n(c1=O)C(CC(=O)NCc1cccnc1)CS2` (stereo not given), 40.9%; under `CN1CCN([C@@H]2CCN(C3CCOCC3)[C@H]2Cc2cnn(C)c2)CC1`, -8.85%.

In the case of `Cc1nn(C)cc1S(=O)(=O)NCC(C)Cn1cc(Cl)cn1` (stereo not given), the INHIBITION stood at 18.4%. The value for `O=C1CC2(CCN(Cc3ccoc3)C2)CN1c1cncnc1` (stereo not given) was 43.9%; that for `CCNC(=O)c1cn2cc(-c3ccccc3Cl)n(CC3CC3)c(=O)c2n1` was 73.5%.

Take `CSC1(CNC(=O)CCc2ccc(Cl)s2)CCOCC1`: the INHIBITION is on record as -19.1%.

On to `COc1ccc2c(c1)CN(Cc1ccco1)C(=O)CCN2CC(C)(C)O`, for which the INHIBITION stood at 51.7%. For `CCc1nnc2n1CCN(Cc1nc3c(F)cccc3[nH]1)C2`, the INHIBITION worked out at 58.1%. The value for `O=C(C1=CCCC1)N1CCC[C@]2(C[C@@H](OCc3ccncc3)CO2)C1` was -9.67%. The value for `CCC(C)Nc1ccc(-c2nc(-c3cccc(OC)c3OC)no2)cn1` (stereo not given) was 33.9%; that for `COc1ccc(C2CCCCCN2CCCNS(C)(=O)=O)cc1` (stereo not given) was 0.914%; that for `Nc1nccnc1C1CN(C(=O)c2cnc(C3CC3)nc2)CCO1` (stereo not given) was 26.8%. The value for `Cn1cccc1CN(C(=O)CC(CC(=O)O)c1cccs1)C1CC1` (stereo not given) was -42.1%.

As for `Cc1cnn(CC2CN(Cc3nc4ccccc4nc3C)CCO2)c1` (stereo not given), the INHIBITION is listed as 58%. The value for `Cc1nnc2ccc(N3CCC(C(=O)Nc4nccs4)CC3)nn12` was 39.3%; that for `CC(NC(=O)CN(C)C(C)C)c1ccc(Oc2cccnc2)c(F)c1` (stereo not given) was 23.5%. Consider `O=C(N1CCOCC1)[C@@]12CCO[C@@H]1CCN(Cc1cccc(F)c1)C2`, for which the INHIBITION was determined as 95.1%. Under `CCn1cc2[nH]c(OC)c(CNC(=O)C3CCCN(C)C3)cc-2c1=O` (stereo not given) stands 34.4%; under `Cc1nn(C2CCS(=O)(=O)C2)c(C)c1CC(=O)NCc1ccccc1Cl` (stereo not given), -8.9%.

`O=C(C1CCC2(CCN(Cc3cccnc3)CC2)CO1)N1CCCC1` (stereo not given): the INHIBITION is on record as 62%. The value for `COC(=O)C1=C(C)N=C2SCC(=O)N2C1c1cn(C)nc1C` (stereo not given) was 12.6%; that for `CCN(CC)CCNc1nc(C(C)C)nc2c(C)nn(CC)c12` was 44.9%. Under `Cc1cc(C)c2c(c1)NC(=O)C2CC(=O)O` (stereo not given) stands 27.6%; under `CC1CN(CCc2ccccn2)CCN1c1ccc2nncn2n1` (stereo not given), 15.6%. In the case of `CS(=O)(=O)Cc1nc(CN2CCc3ccccc3CC2)cs1`, the INHIBITION is recorded as 56.5%. Regarding `CC(CNC(=O)CCc1ccco1)N1CCc2sccc2C1` (stereo not given), the INHIBITION stood at 42.5%. In the case of `O=C1NCCN(C(=O)c2cn3ccsc3n2)C1Cc1ccccc1` (stereo not given), the INHIBITION was 54.5%.

With `CC(C)CNC(=O)[C@H]1CCS(=O)(=O)[C@@H]2CN(Cc3cccnc3)C[C@H]12`, the INHIBITION was 12.5%. The value for `CS(=O)(=O)N[C@@H]1CN(Cc2ccc3ncccc3c2)C[C@H]1O` was 23.9%; that for `N#Cc1ccc(CN2CCCN(CCCn3cncn3)CC2)cc1` was 56.5%; that for `Cc1csc(N2CCN(CC(=O)Nc3ccncc3)CC2C)n1` (stereo not given) was 71.75%. `c1csc(CN2CCCn3cnc(CN4CCCC4)c3C2)c1`: the INHIBITION turned out to be 41.6%.

As for `CCc1ncnc(N2CCCC(c3cc(C(N)=O)[nH]n3)C2)c1F` (stereo not given), the INHIBITION worked out at -24%. With `Cc1cc(S(=O)(=O)N2CCCc3ccccc32)sc1C(=O)O`, the INHIBITION is on record as 37.1%. Regarding `CN(C)C(=O)CN1CCO[C@H]2CN(Cc3ccoc3)C[C@H]21`, the INHIBITION was found to be 31.2%. Turning to `N#Cc1ccccc1N1CCCN(C(=O)NCc2cc[nH]n2)CC1`, the INHIBITION was 10%. Under `COCCN1C[C@@H]2CC[C@H]1CN(C(=O)CCc1n[nH]c(C)c1C)C2` stands -4.92%; under `N#Cc1ccc(CCC(=O)N2CCCC(n3cncn3)C2)cc1` (stereo not given), 19.2%. For `Cc1ccc(-c2nc(CC(=O)NCC(C)N3CCOCC3)cs2)o1` (stereo not given), the INHIBITION was 67.5%. Under `CC(C)c1cc(NC(=O)CNC2CCc3nc(C(C)C)nn3C2)on1` (stereo not given) stands 35.7%; under `CC(C)N1[C@@H](C(=O)NCC2CC2)C[C@@H]2CN(Cc3ccco3)C[C@@H]21`, -11%; under `COc1ccc(C(NCc2ccc(C#N)cc2)C2CC2)cc1` (stereo not given), -22.3%. Under `O=C(Cc1ccccn1)N1CCc2ncnc(NC3CCC3)c2CC1` stands 38.5%; under `CS(=O)(=O)N1CCN(Cc2cccs2)CC(C(N)=O)C1` (stereo not given), 8.72%; under `O=C(c1ccoc1)N1CCCC1C1CCN(Cc2ccccc2)CC1` (stereo not given), 51.1%. Regarding `Cn1cc(CN2CCCN(C(=O)c3sccc3C#N)CC2)cn1`, the INHIBITION was -5.25%. In the case of `COc1cccc(CNC(=O)N2CCN(Cc3cc(C)on3)CC2)c1`, the INHIBITION came to -1.62%. The value for `CN(C)CCN1CCC2[C@@H]1CCN2Cc1ccc2c(c1)OCO2` (stereo not given in full) was -9.74%. The value for `CCN(CC)CCNC(=O)CCc1c(C)nn(-c2ccc(Cl)cc2)c1C` was 63.9%; that for `CN(Cc1noc(C2CC2)n1)C1CCN(CCc2cnn(C)c2)C1` (stereo not given) was 11.2%; that for `Cc1cccc(CN2C[C@H]3CCC[C@@]3(COCc3csc(C)n3)C2)n1` was -28.2%. Under `CC(C)NC(=O)N1CCn2c(nnc2C2CCCN2)C1` (stereo not given) stands 23.4%. `Cc1cccc(C)c1Nc1noc2c1CN(C(=O)c1ccn(C)n1)CC2`: the INHIBITION is 30.35%. Under `CNC(=O)c1cccnc1NCc1ccc(-n2cccn2)cc1` stands 26.4%. Under `Cc1cc(C)n(C2CCCN(C(=O)c3ccc(F)c(F)c3)C2)n1` (stereo not given) stands 18.7%; under `CN(CCc1ccccn1)C(=O)c1cn2c(n1)CNCC2`, 66.5%; under `Cc1cnc(N2C[C@@H]3[C@@H](C2)OCC(=O)N3CC2CC2)nc1`, 31.9%. The value for `O=C(NCCC(=O)N1CCCc2ccccc21)c1c(F)cccc1F` was -57.4%.

Consider `Cc1ccc(-c2cc(CNC(=O)N3CCCN(C)CC3)on2)cc1`, for which the INHIBITION is on record as 35.9%. Under `Fc1cnc(N2C[C@@H]3C[C@@H](c4nc(C5CC5)cs4)O[C@@H]3C2)nc1` stands 62.3%; under `CCN(CC)C(=O)[C@@H]1C[C@@H](n2cc(-c3ccccn3)nn2)CN1`, 85.4%; under `C=C(C)CN(CC)C(=O)Nc1ccccc1CN(C)C(C)=O`, 28.7%. In the case of `CC(C)N(Cc1ccccn1)C(=O)CCOc1cccc(F)c1`, the INHIBITION is -1.32%. The value for `Cn1cc(C2=NOC(C(=O)NC3(c4ccccc4)CCCC3)C2)cn1` (stereo not given) was -6.975%; that for `Cc1cc(C2CCCN2Cc2cccc(C(=O)Nc3nccs3)c2)no1` (stereo not given) was -30.7%; that for `OCC1(Cc2ccc(Cl)cc2)CCN(Cc2cccnc2)CC1` was 92%. Under `Cc1c(C2CCCN(C(=O)OC(C)(C)C)C2)n2c(nc1=O)CCC2` (stereo not given) stands 13.5%; under `Cc1nc(CNCC(C)c2nc3ccccc3o2)cs1` (stereo not given), 20%. Under `Cc1nn(CCO)cc1CN1CCCN(C2CCCC2)CC1` stands 12.8%; under `N#Cc1ccc(N2CCCC3(CCN(c4cccnc4)CC3)C2)cc1`, 85.6%; under `CN(C)C(=O)NCc1cc2n(n1)CCN(CC1[C@H]3CNC[C@@H]13)C2` (stereo not given in full), 43.5%.

Turning to `Cc1noc(CCCC(=O)N2CCCCC2CNS(C)(=O)=O)n1` (stereo not given), the INHIBITION was determined as 49.7%.

As to `Cc1nc(C)n(CC2CCCCN2Cc2ncc(C(C)(C)C)o2)n1` (stereo not given), the INHIBITION was 31%.
